Consider 8 molecules from PubChem BioAssay (Tox21).

Assay [1] is described as follows: qHTS assay to identify small molecule agonists of the estrogen receptor alpha (ER-alpha) signaling pathway in the presence of an antagonist - cell viability counter screen (AID 1259386).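 Further: series mostly up to about 92 µM; cells exposed to compounds for 22 h at 37 °C before the viability read; nearly all actives have a fitted effect of over 30% in size.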 The method, boiled down:
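Read-out: CellTiter-Fluor fluorescence after 1hr reagent incubation, measured in the same wells as the luciferase readout. VM7Luc4E2 cells were exposed to 15 compound concentrations with 10.0nM ICI-182,780 for 22hr at 37C.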

The target in assay [2] is Progesterone receptor (Homo sapiens) (UniProt P06401). The assay can be described thus: qHTS assay to identify small molecule antagonists of the progesterone receptor (PR) signaling pathway (AID 1346795; active means well fitted inhibition curve with a large enough effect in the signal ratio in the repeat runs, not every such curve was filed as active; the % refers to the signal ratio; further: potency means the concentration at half of the fitted maximal effect). The method, boiled down:
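Antagonist mode: compounds tested against 1 nM (final) promegestone stimulation in HEK293T cells expressing PR-UAS-bla reporter, 16 hr at 37C, 5% CO2; beta-lactamase activity detected via B/G FRET substrate after 2 hr at room temperature.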

Assay [3] is described as follows: qHTS assay to identify small molecule antagonists of the progesterone receptor (PR) signaling pathway - cell viability counter screen (AID 1346798). Further: series mostly up to about 92 µM; nearly all actives have a fitted effect of over 50% in size. The method, boiled down:
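Counter screen for cytotoxicity: viability of PR-UAS-bla HEK293T cells was measured with CellTiter-Glo luminescence following 16 hr compound exposure in the presence of R5020.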

A short description of assay [4]: qHTS assay to identify small molecule antagonists of the TGF-beta/Smad signaling pathway - cell viability counter screen (AID 1346824). Further: nearly all actives have a fitted effect of over 50% in size. The method, boiled down: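 Cytotoxicity counter-screen run in the same wells as the beta-lactamase Smad reporter read: CellTiter-Glo luminescence after 30 min at room temperature. HEK 293T SBE-bla cells had 5 hr compound exposure at 37 C with TGF-beta1 (0.25 ng/mL stock).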

Assay [5] in a line: qHTS assay to identify small molecule agonists of the TGF-beta/Smad signaling pathway - cell viability counter screen (AID 1346829). Further: top concentration of the series differs between compounds; nearly all actives have a fitted effect of over 45% in size. The gist of the method:
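After overnight seating at 37 C and 5% CO2, reporter cells got compounds for 5 hr and FRET substrate for 2 hr; cell viability then came from CellTiter-Glo luminescence.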

Assay [6] is described as follows: qHTS assay to identify small molecule agonists of the TGF-beta/Smad signaling pathway (AID 1346859; active means well fitted activation curve with a large enough effect in the signal ratio in the repeat runs, not every such curve was filed as active; the % refers to the signal ratio; further: series mostly up to about 77 µM). The gist of the method:
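Reporter line: HEK 293T with stably integrated SBE-controlled beta-lactamase. Compound exposure lasts 5 hr at 37 C and 5% CO2; substrate loading follows for 2 hr at room temperature, with emission read at 460 and 530 nm.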

The target in assay [7] is Thyrotropin-releasing hormone receptor (Homo sapiens) (UniProt P34981). The assay can be described thus: qHTS assay to identify small molecule antagonists of the thyrotropin-releasing hormone receptor (TRHR) signaling pathway (AID 1346877; active means well fitted inhibition curve with a large enough effect in the repeat runs, not every such curve was filed as active; further: series mostly up to about 51 µM). The method, boiled down: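 HEK293/TRHR cells, 18 h, 37 °C; Ca2+ dye 2 h; cpd 5 min RT; TRH 1 nM final; fluorescence read 3 min, 1 s intervals; 15 concs, triplicate.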

For assay [8] the target is unchanged. The assay can be described thus: qHTS assay to identify small molecule agonists of the thyrotropin-releasing hormone receptor (TRHR) signaling pathway (AID 1346891; calls by dose curve;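 further: HEK293 cells expressing TRHR with calcium dye readout; series mostly up to about 58 µM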). The method, boiled down:
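Cells: TRHR-Hek293, seeded and incubated 18 h. Dye loading: 2 h at 37 °C. Compound added from DMSO stock by pin tool. Read-out: kinetic calcium fluorescence over 3 min.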

The nature of assay [9]: Human pregnane X receptor (PXR) small molecule agonists, qHTS cell viability counter screen (AID 1346977). Further: nearly all actives have a fitted effect of over 50% in size. The gist of the method: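 Cytotoxicity counter screen run in the same wells as the PXR luciferase assay, using PXR-Luc HepG2 cells in charcoal-stripped serum medium. Viability: CellTiter-Fluor fluorescence after 24hr compound treatment.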
The nature of assay [10]: Caspase-3/7 induction in HepG2 cells by small molecules, qHTS assay (AID 1346978). Further: nearly all actives have a fitted effect of over 15% in size. The method, boiled down: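 Caspase-3/7 induction was measured by Caspase-Glo 3/7 luminescence (30 min, room temperature) after a 17 hr compound exposure of wild-type HepG2 cells seeded at 2,000 per well and pre-incubated 5 hr.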
The nature of assay [11]: Caspase-3/7 induction in CHO-K1 cells by small molecules, qHTS cell viability counter screen (AID 1346979). Further: nearly all actives have a fitted effect of over 35% in size. Further: potency means the concentration at half of the fitted maximal effect. The gist of the method: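 Cytotoxicity counter screen run in parallel with the caspase-3/7 assay: CHO-K1 cells, 16hr compound treatment at 37C, then CellTiter-Fluor for 1hr before fluorescence reading.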
The nature of assay [12]: Caspase-3/7 induction in CHO-K1 cells by small molecules, qHTS assay (AID 1346980). Further: nearly all actives have a fitted effect of over 15% in size. The method, boiled down:
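Luminescent Caspase-Glo 3/7 read (30min, room temperature) quantified apoptosis induction. Cells were wild-type CHO-K1, treated with compound for 17hr at 37 C and 5% CO2.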

The nature of assay [13]: Caspase-3/7 induction in HepG2 cells by small molecules, qHTS cell viability counter screen (AID 1346981). Further: series mostly up to about 92 µM; nearly all actives have a fitted effect of over 30% in size. The gist of the method:
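Fluorescence read-out of live-cell protease activity (CellTiter-Fluor) after 1 hr with reagent. This was measured in the same wells as the caspase-3/7 luminescence, on HepG2 cells exposed to DMSO-dissolved compounds for 16 hr at 37 C.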

The target in assay [14] is Nuclear receptor subfamily 1 group I member 2 (Homo sapiens) (UniProt O75469). The assay can be described thus: Human pregnane X receptor (PXR) small molecule agonists, qHTS assay (AID 1346982). Further: nearly all actives have a fitted effect of over 35% in size. Further: potency means the concentration at half of the fitted maximal effect. The method, boiled down: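 HepG2 PXR-Luc reporter line, 5% charcoal-stripped FBS; 5 hr pre-incubation, compound (DMSO) 24 hr at 37 C/5% CO2; ONE-Glo 30 min RT; luminescence read-out.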

Assay [15] addresses Acetylcholinesterase (Homo sapiens) (UniProt P22303). The assay can be described thus: Acetylcholinesterase (AChE) small molecule antagonists: colormetric cell-based qHTS assay (AID 1347395; calls by dose curve; further: nearly all actives have a fitted effect of over 30% in size). The gist of the method:
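Cells (SH-SY5Y, 2,000 per well) are seeded and left overnight at 37 C. Compound is added for 30 min, then DTNB and acetylthiocholine for a further 90 min at 37 C before absorbance-based thiocholine detection.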

In assay [16] the target is Progesterone receptor (Homo sapiens) (UniProt P06401). The assay can be described thus: qHTS assay to identify small molecule agonists of the progesterone receptor (PR) signaling pathway (AID 1346784; calls by dose curve; further: nearly all actives have a fitted effect of over 30% in size). The gist of the method: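 Cells (PR-UAS-bla HEK 293T, GripTite) were plated in assay medium containing 2% charcoal-stripped FBS and incubated 6 hr. Test compounds in DMSO were added for 16 hr at 37C. FRET substrate was then loaded for 2 hr at room temperature before fluorescence reading.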

Assay [17] in a line: qHTS assay to identify small molecule agonists of the progesterone receptor (PR) signaling pathway - cell viability counter screen (AID 1346799; calls by dose curve; further: nearly all actives have a fitted effect of over 45% in size). The method, boiled down: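 Cells (PR-UAS-bla HEK293T) are plated at 3,000/well in 2% charcoal-stripped FBS medium, rested 6 hr, dosed and incubated 16 hr at 37C. CellTiter-Glo is then added and luminescence measured after 30 min at room temperature.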

Assay [18] concerns the target Nuclear receptor subfamily 1 group I member 2 (Rattus norvegicus) (UniProt Q9R1A7). The assay can be described thus: Rat pregnane X receptor (rPXR) activation by small molecules, qHTS assay (AID 1346983). Further: nearly all actives have a fitted effect of over 20% in size. The following applies: rPXR luciferase reporter cells, One-Glo luminescence, 24 h; max activation: hits give high values. The gist of the method:
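Luminescent readout (One-Glo luciferase, 30 min room temperature) followed 24 hr compound treatment at 37 C of rPXR cells plated 2,000 per well and preincubated 5hr; qHTS format with compounds delivered in DMSO.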

Assay [19] concerns the target Nuclear receptor subfamily 1 group I member 2 (Homo sapiens) (UniProt O75469). The assay can be described thus: CYP3A4 induction through human pregnane X receptor (PXR) by small molecules, qHTS assay (AID 1346984). Further: nearly all actives have a fitted effect of over 40% in size. The method, boiled down: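 HepG2-derived DPX-2 line carrying PXR plus a CYP3A4-promoter luciferase reporter; cells plated 5 hr, compound-exposed 24 hr at 37C. CYP3A4 activity probed with 3uM (final) Luciferin-IPA for 3hr, then luciferase read after One-Glo.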

For assay [20] the target is unchanged. The assay can be described thus: Human pregnane X receptor (PXR) activation by small molecules, qHTS assay (AID 1346985). Further: nearly all actives have a fitted effect of over 40% in size. The method, boiled down:
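DPX-2 cells (HepG2 co-transfected with a PXR response element and a CYP3A4-promoter luciferase construct) were seeded at 2,000 per well, rested 5 hr at 37C, then exposed to DMSO-dissolved compounds for 24 hr. Activation was read as luciferase luminescence.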

Unmarked numbers belong to inactive results. Inconclusive results are not listed. Calls of active or inactive are those of the source. Unless noted, the call rests on the fitted dose curve; in most records, active means well fitted curve in the direction sought with a large enough effect in the repeat runs; inconclusive means weak or mixed curves; inactive means no such curve, though single readings can be large; an effect the other way counts as inactive or inconclusive.
On the % scale 0 is the no-effect control and ±100 the full control effect.

Nuclear receptor subfamily 1 group I member 2 (Homo sapiens), sequence (O75469 whole entry, looked up): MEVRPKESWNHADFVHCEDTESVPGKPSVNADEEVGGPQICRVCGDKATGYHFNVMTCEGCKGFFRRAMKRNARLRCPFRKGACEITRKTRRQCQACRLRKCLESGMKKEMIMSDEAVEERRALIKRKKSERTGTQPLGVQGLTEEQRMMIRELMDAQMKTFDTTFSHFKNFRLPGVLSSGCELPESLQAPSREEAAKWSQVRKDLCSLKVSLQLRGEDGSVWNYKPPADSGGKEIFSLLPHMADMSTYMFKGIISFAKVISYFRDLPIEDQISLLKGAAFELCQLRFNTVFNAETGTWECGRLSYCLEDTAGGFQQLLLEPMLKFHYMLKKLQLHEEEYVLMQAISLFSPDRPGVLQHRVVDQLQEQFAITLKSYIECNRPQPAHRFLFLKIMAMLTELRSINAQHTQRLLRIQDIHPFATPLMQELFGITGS
Progesterone receptor (Homo sapiens), sequence (P06401 whole entry, looked up): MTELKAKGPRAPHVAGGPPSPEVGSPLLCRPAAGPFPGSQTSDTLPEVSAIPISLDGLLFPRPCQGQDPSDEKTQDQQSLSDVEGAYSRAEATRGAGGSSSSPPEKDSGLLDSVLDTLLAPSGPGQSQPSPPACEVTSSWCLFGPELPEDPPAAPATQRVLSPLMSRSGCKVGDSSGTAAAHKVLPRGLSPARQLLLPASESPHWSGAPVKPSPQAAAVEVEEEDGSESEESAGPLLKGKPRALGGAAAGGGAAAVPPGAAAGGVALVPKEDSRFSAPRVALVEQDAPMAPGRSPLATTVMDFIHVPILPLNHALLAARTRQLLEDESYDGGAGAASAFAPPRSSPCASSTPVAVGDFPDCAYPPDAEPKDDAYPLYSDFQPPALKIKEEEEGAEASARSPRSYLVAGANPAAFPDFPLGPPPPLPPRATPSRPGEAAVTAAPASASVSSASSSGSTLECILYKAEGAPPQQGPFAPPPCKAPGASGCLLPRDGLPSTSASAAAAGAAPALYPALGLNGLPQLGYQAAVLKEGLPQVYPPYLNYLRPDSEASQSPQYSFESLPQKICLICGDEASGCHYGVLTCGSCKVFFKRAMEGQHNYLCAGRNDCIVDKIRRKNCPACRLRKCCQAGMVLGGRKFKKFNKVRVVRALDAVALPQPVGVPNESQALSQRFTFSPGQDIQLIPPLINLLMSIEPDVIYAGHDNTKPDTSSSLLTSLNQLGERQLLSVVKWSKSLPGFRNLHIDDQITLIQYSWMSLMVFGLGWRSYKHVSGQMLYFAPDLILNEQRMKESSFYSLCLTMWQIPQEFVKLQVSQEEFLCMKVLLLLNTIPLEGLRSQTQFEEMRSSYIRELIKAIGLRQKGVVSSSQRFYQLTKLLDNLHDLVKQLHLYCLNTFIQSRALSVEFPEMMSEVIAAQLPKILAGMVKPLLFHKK
Thyrotropin-releasing hormone receptor (Homo sapiens), sequence (P34981 whole entry, looked up): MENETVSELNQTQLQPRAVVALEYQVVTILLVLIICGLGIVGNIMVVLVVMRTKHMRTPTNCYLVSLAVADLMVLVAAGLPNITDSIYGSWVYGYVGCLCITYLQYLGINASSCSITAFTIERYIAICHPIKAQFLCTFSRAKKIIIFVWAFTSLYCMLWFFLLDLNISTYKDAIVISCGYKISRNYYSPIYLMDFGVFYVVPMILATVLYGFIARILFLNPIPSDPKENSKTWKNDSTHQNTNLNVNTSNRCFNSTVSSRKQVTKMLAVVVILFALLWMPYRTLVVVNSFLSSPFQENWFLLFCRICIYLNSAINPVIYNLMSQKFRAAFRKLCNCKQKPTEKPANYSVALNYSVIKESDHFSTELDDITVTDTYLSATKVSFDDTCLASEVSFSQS
Acetylcholinesterase (Homo sapiens), sequence (P22303 whole entry, looked up): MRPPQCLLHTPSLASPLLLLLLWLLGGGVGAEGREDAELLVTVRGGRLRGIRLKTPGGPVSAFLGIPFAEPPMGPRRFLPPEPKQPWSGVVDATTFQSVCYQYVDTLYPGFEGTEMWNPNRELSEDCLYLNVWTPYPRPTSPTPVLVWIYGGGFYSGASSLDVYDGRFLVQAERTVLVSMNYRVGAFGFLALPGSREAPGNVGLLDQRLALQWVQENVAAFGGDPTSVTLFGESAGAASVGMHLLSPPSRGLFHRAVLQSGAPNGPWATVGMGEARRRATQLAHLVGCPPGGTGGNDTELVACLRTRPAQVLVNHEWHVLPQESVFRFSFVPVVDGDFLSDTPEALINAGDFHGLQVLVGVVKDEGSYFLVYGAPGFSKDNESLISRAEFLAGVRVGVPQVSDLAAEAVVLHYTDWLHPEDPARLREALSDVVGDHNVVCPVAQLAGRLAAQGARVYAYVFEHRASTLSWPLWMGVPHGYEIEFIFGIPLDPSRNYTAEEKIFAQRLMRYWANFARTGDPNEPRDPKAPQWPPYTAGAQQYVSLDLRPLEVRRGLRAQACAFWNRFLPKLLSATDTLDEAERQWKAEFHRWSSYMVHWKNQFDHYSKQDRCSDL
Nuclear receptor subfamily 1 group I member 2 (Rattus norvegicus), sequence (Q9R1A7 whole entry, looked up): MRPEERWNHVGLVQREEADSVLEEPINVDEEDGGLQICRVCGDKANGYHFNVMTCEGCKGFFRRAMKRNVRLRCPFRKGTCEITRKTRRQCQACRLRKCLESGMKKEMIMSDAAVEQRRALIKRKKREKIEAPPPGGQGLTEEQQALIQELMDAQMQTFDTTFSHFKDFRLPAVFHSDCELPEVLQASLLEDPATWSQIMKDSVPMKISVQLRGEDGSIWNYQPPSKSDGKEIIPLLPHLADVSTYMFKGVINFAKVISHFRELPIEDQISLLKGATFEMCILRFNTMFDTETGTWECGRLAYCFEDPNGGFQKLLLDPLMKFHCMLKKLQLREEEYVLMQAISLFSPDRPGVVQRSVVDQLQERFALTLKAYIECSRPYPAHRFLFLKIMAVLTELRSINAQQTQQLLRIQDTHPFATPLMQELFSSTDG

For `N#CSCc1ccccc1`, the Potency result in [1], in assay [2], in [3], in assay [4], in assay [5] and in assay [7] was “inactive” in each case. In addition, the Potency entry in assay [8], in [9], in assay [10], in assay [11], in assay [12] and in assay [13] was “inactive” each time. In addition, the Potency entry in assay [15] was “inactive”. Moreover, in assay [6], the result was inactive. Further, the Potency in assay [14] was 43.5 µM (active).
Turning to `CCCCN(CCCC)C(=S)[S-].CCCCN(CCCC)C(=S)[S-].[Ni+2]`, the Potency entry in assay [16], in [2], in [3], in assay [17], in assay [4] and in assay [5] was “inactive” in each case. In addition, the Potency result in [9], in [10], in assay [11], in assay [12], in assay [14] and in assay [15] was “inactive” throughout.
Take `COc1c2c(cc3c1OCO3)CCN(C)C2`: the Potency entry in [16], in [2], in assay [3], in [17], in assay [4] and in [5] was “inactive” each time. Further, the Potency entry in [7], in [8], in assay [9], in [10], in assay [11] and in assay [12] was “inactive” in each case. Besides, the Potency result in assay [13], in assay [14], in assay [19], in assay [20] and in assay [15] was “inactive” in each case. In addition, the max activation in assay [18] was -1.49%.
As to `CN1[C@@H]2CC[C@H]1CC(O)C2` (stereo not given in full), the Potency entry in assay [16], in assay [2], in assay [3], in assay [17], in assay [4] and in assay [5] was “inactive” each time. Also, the Potency entry in [7], in assay [8], in assay [9], in assay [10], in [11] and in assay [12] was “inactive” each time. Besides, the Potency entry in assay [13], in [14] and in [15] was “inactive” in each case. For the same molecule, the molecule was called inactive in assay [6].
In the case of `CCCCCCCc1ccc(O)cc1`, the Potency entry in assay [16], in assay [3], in [4], in assay [8], in assay [12] and in assay [15] was “inactive” throughout. The Potency was 21.7 µM (active) in assay [2] and 61.1 µM (active) in assay [14]. The call in assay [6] was inactive.
On to `CNC(C)(C)Cc1ccccc1`, for which the Potency entry in assay [16], in [2], in [3], in assay [17], in assay [4] and in [5] was “inactive” in each case. The Potency entry in assay [9], in [10], in [11], in assay [12], in assay [13] and in assay [14] was “inactive” each time. Besides, the Potency entry in assay [19], in assay [20] and in [15] was “inactive” in each case. Also, the molecule was called inactive in assay [6]. Besides, the max activation in assay [18] was -0.549%.
On to `Nc1ccc(Cl)cc1C(=O)c1ccccc1F`, for which the Potency entry in [16], in assay [3], in [17], in [4], in [7] and in [8] was “inactive” throughout. In addition, the Potency entry in [9], in assay [10], in assay [12] and in assay [15] was “inactive” in each case. Also, in [6], the molecule was classed as inactive. Moreover, in assay [14], the Potency is 29.8 µM (active).
For the molecule `CO/N=C(\C(=O)OC)c1ccccc1CO/N=C(\C)c1cccc(C(F)(F)F)c1`, the Potency entry in assay [16], in assay [3], in assay [5], in assay [8], in assay [10] and in [12] was “inactive” in each case. Moreover, the Potency entry in [15] is “inactive”. Also, the Potency in assay [2] is 6.86 µM (active); in assay [11], 0.137 µM (active); in [14] it was 0.686 µM (active). Moreover, the molecule was called inactive in assay [6].
